In paper PMC10668032, “Altered binding affinity of SIX1-Q177R correlates with enhanced WNT5A and WNT pathway effector expression in Wilms tumor” one finds binding signal data, which are given here for 87 sequences.

Whole data set: some 33,000 sequences, median “e-score” near -0.05, cut for the highest 2% near 0.38. What follows is part of a selection rich in the highest values, with near analogues and random picks from the rest.

This assay has as its target T1, SIX1-Q177R homeodomain (human, UniProt Q15475 108-198, Q177R).
T1 sequence: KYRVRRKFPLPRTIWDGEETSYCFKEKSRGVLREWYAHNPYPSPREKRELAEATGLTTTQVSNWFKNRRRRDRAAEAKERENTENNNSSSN
Description: universal protein binding microarray; Universal all-10-mer PBM (8x60K, AMADID 030236), 300 nM GST-tagged protein, Alexa Fluor 488 anti-GST; buffer, salt, pH and temperature not stated (as in Berger); high values mean tight binding. To be noted: protein: ivt; tags: N-terminal GST; dsDNA, one strand shown. Summed up:
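Duplicate protein binding microarrays (universal 'all 10-mer', 8×60K format) were incubated with GST-tagged homeodomains at 300 nM final concentration. Binding was quantified as 8-mer E-scores with the Universal PBM Analysis Suite.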
For the sequence CGTTACCC, the binding signal amounted to 0.207 ± 0.026 E-score.

ACACAGTG: the binding signal worked out at 0.259 ± 0.0202 E-score.

As for CCCAATAC, the binding signal is 0.17 ± 0.00354 E-score.

As to ACGCGCAG, the binding signal was 0.175 ± 0.0335 E-score.

GAGTCACA: the binding signal is 0.26 E-score.

Regarding AACACTGG, the binding signal worked out at 0.37323 ± 0.000191 E-score.

As for ATATAGTG, the binding signal stood at 0.265 ± 0.00494 E-score.

On to GTGTAAAC, for which the binding signal came to 0.445 ± 0.018 E-score.

For the sequence AGGCGTAC, the binding signal is 0.221 ± 0.0327 E-score.

Regarding AAGACACG, the binding signal amounted to 0.35 ± 0.00553 E-score.

Regarding CCAGTAAC, the binding signal was determined as 0.161 ± 0.0301 E-score.

As for GAAGACAC, the binding signal was found to be 0.38 ± 0.00523 E-score.

Consider CACCAGTG, for which the binding signal came out at 0.404 ± 0.0086 E-score.

In the case of CACTTCAA, the binding signal came out at 0.265 ± 0.016 E-score.

As to CACCGCTG, the binding signal is 0.249 ± 0.0245 E-score.

Regarding GCACCGCA, the binding signal amounted to 0.169 ± 0.0396 E-score.

With CGTGATCC, the binding signal was 0.195 ± 0.0306 E-score.

Consider CGCACCAC, for which the binding signal is 0.206 ± 0.0107 E-score.

On to ACTCCGTG, for which the binding signal is 0.253 ± 0.00334 E-score.

Consider CCACACAC, for which the binding signal was determined as 0.271 ± 0.0195 E-score.

Consider AGTGTCAC, for which the binding signal turned out to be 0.45 ± 0.00611 E-score.

AGAGCACC: the binding signal stood at 0.202 ± 0.0183 E-score.

In the case of AAACACAC, the binding signal stood at 0.344 ± 0.0104 E-score.

With ATAACACG, the binding signal is 0.402 ± 0.0181 E-score.

For the sequence ACGTGTTC, the binding signal amounted to 0.3144 ± 0.00304 E-score.

As for GTCAACAC, the binding signal came out at 0.38 ± 0.00874 E-score.

Consider ACACGTTA, for which the binding signal was 0.297 ± 0.0383 E-score.

On to TACACCCA, for which the binding signal was determined as 0.4707 ± 0.00252 E-score.

As for ACACTGCT, the binding signal is 0.339 ± 0.0327 E-score.

As to ACGCACCG, the binding signal amounted to 0.177 ± 0.0273 E-score.

Turning to GGTGATAC, the binding signal was determined as 0.313 ± 0.00834 E-score.

For the sequence GGCGAGGA, the binding signal came out at 0.174 ± 0.0324 E-score.

For CACACCTG, the binding signal worked out at 0.389 ± 0.0159 E-score.

GTGTCTGA: the binding signal was determined as 0.364 ± 0.022 E-score.

Turning to ACCCCGCC, the binding signal turned out to be 0.271 ± 0.018 E-score.

Regarding AGTGTACC, the binding signal stood at 0.414 ± 0.00528 E-score.

As to AATGCACC, the binding signal was found to be 0.162 ± 0.026 E-score.

As for TAGTATCA, the binding signal worked out at 0.221 ± 0.0229 E-score.

For CATGGTGG, the binding signal came to 0.192 ± 0.00214 E-score.

AGTGCACA: the binding signal came to 0.171 ± 0.00742 E-score.

Consider AGTGTGAT, for which the binding signal was determined as 0.223 ± 0.0157 E-score.

Consider ACGATAGT, for which the binding signal stood at 0.157 ± 0.0172 E-score.

As for AAGTGTTA, the binding signal was found to be 0.393 ± 0.0449 E-score.

Consider ACTGCGTG, for which the binding signal amounted to 0.29 ± 0.0171 E-score.

For the sequence ACCTTACC, the binding signal came out at 0.155 ± 0.0397 E-score.

Regarding ACCCTACG, the binding signal amounted to 0.164 ± 0.0266 E-score.

Regarding CTCACACC, the binding signal worked out at 0.393 ± 0.0106 E-score.

Consider CACGCTGG, for which the binding signal turned out to be 0.159 ± 0.00563 E-score.

As to ACACACTC, the binding signal came out at 0.314 ± 0.0291 E-score.

Turning to AGCGGGTG, the binding signal turned out to be 0.333 ± 0.0119 E-score.

In the case of CACACGTG, the binding signal is 0.362 ± 0.00543 E-score.

Turning to AACCCGGG, the binding signal worked out at 0.244 ± 0.0275 E-score.

On to GTGTACCA, for which the binding signal was 0.4446 ± 0.00264 E-score.

With CCCTACTC, the binding signal turned out to be 0.19 ± 0.0302 E-score.

Take GCACACGA: the binding signal was 0.214 ± 0.0114 E-score.

Regarding GGTATCAA, the binding signal was found to be 0.325 ± 0.0148 E-score.

With CACGGGAC, the binding signal was found to be 0.163 ± 0.0415 E-score.

For ACGCTGGG, the binding signal came to 0.154 ± 0.0213 E-score.

In the case of CCGGTGCA, the binding signal was 0.203 ± 0.0164 E-score.

With CACCGAGA, the binding signal worked out at 0.276 ± 0.0313 E-score.

As for GGTGTTTA, the binding signal was determined as 0.4563 ± 0.00286 E-score.

Take GTGTCTAA: the binding signal was determined as 0.394 ± 0.0134 E-score.

For the sequence TCACTACA, the binding signal is 0.225 ± 0.0148 E-score.

For AGGTACAC, the binding signal is 0.452 ± 0.00159 E-score.

Consider ATGTGGTG, for which the binding signal came out at 0.271 ± 0.0248 E-score.

As to ACCTCGGA, the binding signal was found to be 0.175 ± 0.0387 E-score.

GTGTTCCA: the binding signal stood at 0.361 ± 0.00459 E-score.

As to GTTGTACA, the binding signal was 0.223 ± 0.0201 E-score.

Take CACGACAC: the binding signal was determined as 0.448 ± 0.0167 E-score.

Take CGTGTTGA: the binding signal amounted to 0.358 ± 0.0177 E-score.

Regarding CACCGGAA, the binding signal was found to be 0.288 ± 0.0177 E-score.

With ATTGACCC, the binding signal stood at 0.167 ± 0.0261 E-score.

Consider GAACACTA, for which the binding signal was found to be 0.356 ± 0.0123 E-score.

For the sequence ACACGCCG, the binding signal stood at 0.404 ± 0.009 E-score.

As for CACCAGGG, the binding signal turned out to be 0.284 ± 0.0249 E-score.

Turning to ACCACACG, the binding signal came to 0.297 ± 0.00738 E-score.

Turning to ATACCCGA, the binding signal is 0.241 ± 0.0123 E-score.

For ACACATAA, the binding signal is 0.18 ± 0.0275 E-score.

Consider GACACGGC, for which the binding signal was 0.427 ± 0.0135 E-score.

As to CACCTCTG, the binding signal amounted to 0.2874 ± 0.00224 E-score.

With CACTAGCA, the binding signal came out at 0.163 ± 0.00431 E-score.

In the case of AAGGTATC, the binding signal was determined as 0.251 ± 0.0701 E-score.

Turning to TGACGACA, the binding signal was 0.212 ± 0.00725 E-score.

On to CACTCACA, for which the binding signal turned out to be 0.228 ± 0.0123 E-score.

In the case of CACTGGGC, the binding signal came out at 0.154 ± 0.00412 E-score.

In the case of AGTGTCTC, the binding signal amounted to 0.329 ± 0.00361 E-score.

As to ACACAACC, the binding signal came to 0.219 ± 0.0237 E-score.
